# Results published in PubChem BioAssay (NCATS).
# Assay: qHTS profiling for inhibitors of Plasmodium falciparum (3D7) proliferation (AID 743322);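 further: infected erythrocytes exposed to compound for 72 h before lysis; 100% = DMSO vehicle wells and 0% = 0.29 µM artemisinin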
# Settings: P. falciparum 3D7 proliferation; at 28.7 µM (top of the series) unless noted
# Text: Plasmodium falciparum is a virulent malarial parasite that kills 1-2 million people worldwide each year. Transmitted by mosquitoes, the sporozoite form of the parasite enters the blood stream to infect hepatocytes, where they become merozoites that infect red blood cells (erythrocytes). Within erythrocytes, merozoites begin a […] cycle of growth and division, after which the parasite is released to infect new red blood cells. Gametocytes, which form within erythrocytes as well, circulate in the bloodstream and are ingested by the mosquito, thereby completing the life cycle. To profile malarial isolates for differential chemical responses and to identify inhibitors of malarial growth, an assay that measures P. falciparum growth and replication within erythrocytes was employed. This assay uses a DNA binding fluorescent dye (SYBR Green) to detect parasite DNA following cell lysis. Because mature erythrocytes lack DNA, only Plasmodium-derived DNA is detected.
# The SYBR Green viability assay was adapted from a method described previously (Plouffe et al., 2008). For screening 3 ul culture medium was dispensed into 1536 well black clear bottom plates (Aurora Biotechnologies) using a Multidrop Combi (Thermo Fisher Scientific Inc.), 23 nL compounds in DMSO were added by a pin tool (Kalypsys), and 5 ul of erythrocytes infected with P. falciparum (0.3% parasitemia, 2.5% hematocrit final concentration) were added. The plates were incubated at 37 C in a humidified incubator in 5% CO2 for 72 h, and 2 ul lysis buffer (20 mM Tris HCl, 10 mM EDTA, 0.16% saponin, 1.6% triton X, 10X SYBR Green I supplied as 10,000X […] by Invitrogen) was added to each well. The plates were mixed for 25 sec with gentle shaking and incubated overnight at room temperature in the dark. The following morning, fluorescence intensity at 485(14) nm excitation and 535(25) nm emission wavelengths was measured on an EnVision (Perkin Elmer) plate reader. Plate reads were normalized relative to the control inhibitor (0.29 uM artemisinin) and vehicle (DMSO) wells present on each plate and then corrected by an algorithm using vehicle-only control plates at the beginning and end of the compound plate stack.
row,SMILES,remaining parasite growth % (stronger effect = lower value)
1,O=C(Oc1ccc([N+](=O)[O-])cc1)N1CCC(C(O)(c2ccc3c(c2)OCO3)c2ccc3c(c2)OCO3)CC1,26.6%
2,Cc1c(C(=O)Nc2cccc(C(F)(F)F)c2)cc(-c2ccccc2)n1CCCN1CCOCC1,8.32%
3,Cc1nc(-c2ccc(-c3ccc(C(=O)N4CCc5cc6c(cc54)C4(CCN(C)CC4)CO6)cc3)c(C)c2)no1,36.2%
4,CC(=O)Nc1ccc(OC[C@](C)(O)C(=O)Nc2ccc([N+](=O)[O-])c(C(F)(F)F)c2)cc1,102%
5,COc1ccc2c(c[n+](C)c3c4cc5c(cc4ccc23)OCO5)c1OC,47.6%
6,C=CCON=C(C[C@H]1O[C@@H]2O[C@]3(C)CC[C@@H]4[C@H](C)CC[C@@H]([C@H]1C)[C@@]24OO3)[C@H]1O[C@@H]2O[C@]3(C)CC[C@H]4[C@H](C)CC[C@@H]([C@@H]1C)[C@@]24OO3,-1.46%
7,CC1CC(C)C(=O)C(C(O)CC2CC(=O)NC(=O)C2)C1 (configuration not stated),0.131% [at 57.5 µM]
8,CCCCN1CCC(CNC(=O)c2c3n(c4ccccc24)CCCO3)CC1,91.7%
9,CC(C)[C@H]1C(=O)N[C@H](CO)Cc2c[nH]c3cccc(c23)N1C,107%
10,CC(C)(C)c1[nH]cnc1C=c1[nH]c(=O)c(=Cc2ccccc2)[nH]c1=O,58.1%
11,CC(C)[C@]12O[C@H]1[C@@H]1O[C@]13[C@]1(O[C@H]1C[C@H]1C4=C(CC[C@@]13C)C(=O)OC4)[C@@H]2O,103%
12,C1=CCOCc2cc(ccc2OCCN2CCCC2)Nc2nccc(n2)-c2cccc(c2)OCC1,105%
13,Cc1ccccc1-n1c(Cn2cnc3c(N)ncnc32)nc2cccc(C)c2c1=O,43.1%
14,CC[C@H](CO)Nc1nc(NCc2ccccc2)c2ncn(C(C)C)c2n1,61.3%
15,C/C=C(/C)C(=O)O[C@H]1C(C)=C2[C@H]([C@@H]1OC(=O)CCCCCCC)[C@@](C)(OC(C)=O)C[C@H](OC(=O)CCC)[C@@]1(O)[C@H]2OC(=O)[C@@]1(C)O,-0.149%
16,Nc1nc(-c2nn(Cc3ccccc3F)c3ncccc23)nc(N)c1N1CCOCC1,100%
17,COc1ccc2c(c1)CC[C@H]1[C@@H]2CC[C@]2(C)[C@@H](NCCCCCCN3C(=O)C=CC3=O)CC[C@H]12,86.3%
